Here are results for 21 compounds from PubChem BioAssay (NCI).

Test [1] in a line: NCI Yeast Anticancer Drug Screen. Data for the rad50 strain (AID 155).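 Also: 0% = growth of vehicle-only cultures of the same strain.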 The conditions noted are these: S. cerevisiae rad50 strain growth inhibition; at 50.0 µM; active compounds read high. Summed up:
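Compounds were tested on a yeast strain with an engineered DNA damage repair alteration; the reported value is growth inhibition normalised to vehicle treatment.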

Test [2] is described as follows: NCI Yeast Anticancer Drug Screen. Data for the mec2-1 strain (AID 157). The conditions noted are these: S. cerevisiae mec2-1 strain, at 50.0 µM, active compounds read high. Summed up: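 Test agents were screened against the mec2-1 yeast strain, with defined DNA repair or cell cycle alteration. Growth was scored as inhibition against vehicle-only controls.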
Test [3] can be described thus: NCI Yeast Anticancer Drug Screen. Data for the sgs1 mgt1 strain (AID 161).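 Also: 0% = growth of cultures given vehicle only.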 The conditions noted are these: S. cerevisiae sgs1 mgt1 strain, at 50.0 µM, active compounds read high. Summed up: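 Genetically altered yeast, compound exposure, growth inhibition relative to vehicle.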
A short description of test [4]: NCI Yeast Anticancer Drug Screen. Data for the cln2 rad14 strain (AID 165).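 Also: 0% = growth equal to vehicle treated cultures.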 The conditions noted are these: S. cerevisiae cln2 rad14 strain, at 50.0 µM, active compounds read high. Summed up:
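Growth of compound-exposed yeast (cln2 rad14 genotype) measured and expressed as inhibition relative to vehicle.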

Test [5] is described as follows: NCI Yeast Anticancer Drug Screen. Data for the bub3 strain (AID 167). The conditions noted are these: S. cerevisiae bub3 mutant strain, at 50.0 µM, active compounds read high. Summed up:
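Growth of a checkpoint-deficient yeast mutant is measured after compound exposure. Values represent inhibition relative to vehicle.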

The nature of test [6]: NCI Yeast Anticancer Drug Screen. Data for the mlh1 rad18 strain (AID 175). The conditions noted are these: S. cerevisiae mlh1 rad18 strain growth inhibition; at 50.0 µM; active compounds read high. Summed up:
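In this whole-cell yeast screen, a strain with altered DNA damage repair is challenged with compound, and its growth is measured against matched vehicle-treated controls.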

SMILES strings stand for the structures. About 79,000 compounds went through this panel and 15% of them were active in at least one assay; those are over-represented in the sample as a whole. Unmarked numbers belong to inactive results. The source made the active and inactive calls. Rule as the data show it: active = growth inhibition above about 70%; inactive = the rest.

`Cn1c(Cl)c(C=O)c(=O)n(C)c1=O`: the growth inhibition in test [1] is 17.8%; in test [2] it was -4.7%; in test [3], -5.95%; in test [4] it was -0.45%; in test [5] it was 7%; in test [6], -2.55%.
As to `O=C(OCCCl)Oc1c(Cl)cc([N+](=O)[O-])cc1[N+](=O)[O-]`, the growth inhibition in test [1] is 99.6% (active); in test [2], 99.8% (active); in test [3], 99.7% (active); in test [4], 99% (active); in test [5], 99.2% (active); in test [6], 99.5% (active).
As to `CCOC(=O)NCC(C)(C)N(C(=O)OCC)c1ccccc1`, the growth inhibition in test [1] was -24.1%; in test [2], -42.1%; in test [3], -15.7%; in test [4], -9.95%; in test [5], -37.8%; in test [6] it was -7.7%.
Turning to `CC1CC(=O)CCC2(C)C(OC(C)(C)C)CCC12` (stereo unspecified), the growth inhibition in test [1] is 14.7%; in test [2] it was -1.75%; in test [3], -5.75%; in test [4] it was 9.15%; in test [5], 33.2%; in test [6], 21.1%.
For the compound `Cc1ccnc(NC(=O)Nc2ccc(C)cc2[N+](=O)[O-])c1`, the growth inhibition in test [1] was 18.4%; in test [2], 26.7%; in test [3] it was 20.4%; in test [4], 8.35%; in test [5], 18.1%; in test [6], 24%.
Consider `O=C(c1ccccc1)c1ccc(Cl)c(Cl)c1`, for which the growth inhibition is -5.3% in test [1]; -23.3% in test [2]; 2.05% in test [3]; -55.5% in test [4]; 6.65% in test [5]; -8.05% in test [6].
As for `O=c1cc(-c2ccccc2)c2ccccc2[nH]1`, the growth inhibition was 2.15% in test [1]; -6.8% in test [2]; -12.5% in test [3]; 15.9% in test [4]; -27.1% in test [5]; -1% in test [6].
On to `O=C(OCc1ccco1)c1ccc([N+](=O)[O-])cc1`, for which the growth inhibition is -5.15% in test [1]; -7.3% in test [2]; -3.75% in test [3]; -32.6% in test [4]; -13.5% in test [5]; -12.8% in test [6].
On to `O=C(c1ccccc1)c1cnc2ccccn12`, for which the growth inhibition is -2.35% in test [1]; -2.35% in test [2]; -3.15% in test [3]; -15.9% in test [4]; 5.8% in test [5]; -8.05% in test [6].
`O=C(O)C(=O)C(c1ccccc1)c1ccccc1`: the growth inhibition in test [1] is -0.4%; in test [2] it was 6.9%; in test [3], -21.1%; in test [4], -29.1%; in test [5], -22.9%; in test [6] it was -5.3%.
In the case of `COc1ccc(CCN=C(N)CCl)cc1`, the growth inhibition is 11.8% in test [1]; 10.8% in test [2]; 7.4% in test [3]; 6.65% in test [4]; 18.9% in test [5]; -2% in test [6].
With `[O-][n+]1ccccc1/C=C/c1cccc[n+]1[O-]`, the growth inhibition was -30.1% in test [1]; -31.1% in test [2]; -7.55% in test [3]; -22% in test [4]; -0.85% in test [5]; -18.4% in test [6].
Take `O=C(NCCCCCCCCCCNC(=O)C12CC3CC(CC(C3)C1)C2)C12CC3CC(CC(C3)C1)C2`: the growth inhibition in test [1] is -1.5%; in test [2], -5.15%; in test [3], 2.3%; in test [4], 14.7%; in test [5], -2.1%; in test [6] it was -14.5%.
For `CC1=C(C(=O)Nc2ccccc2C)C(c2ccc(N(C)C)cc2)C(C(=O)Nc2ccccc2C)=C(C)N1`, the growth inhibition in test [1] is -27%; in test [2], -20%; in test [3] it was -17.4%; in test [4], -11.2%; in test [5], -8.95%; in test [6], -13.8%.
For `Cc1[nH]c(=O)nc(N/N=C/c2ccc(O)cc2)c1C(=O)Nc1ccc(Cl)cc1`, the growth inhibition is -17.6% in test [1]; -16% in test [2]; -20.6% in test [3]; -3.15% in test [4]; -12.6% in test [5]; -25.9% in test [6].
Regarding `CNOCc1ccc(C(=O)NC(C)C)cc1`, the growth inhibition is 12.2% in test [1]; 17.6% in test [2]; 2.8% in test [3]; -30.9% in test [4]; 11.7% in test [5]; 17.5% in test [6].
As for `COC1OC(COC(=O)Nc2ccccc2)C2OC12` (stereo unspecified), the growth inhibition in test [1] is 8.45%; in test [2] it was 2.8%; in test [3], 24.6%; in test [4], -55.4%; in test [5], -10%; in test [6], 1.25%.
For the compound `Cc1ccnc(SCC(=O)O)n1`, the growth inhibition is -4.35% in test [1]; -1.9% in test [2]; 5.45% in test [3]; 12.9% in test [4]; 10.6% in test [5]; 4.95% in test [6].
For the compound `CCCCCC(=O)Nc1cc(S(=O)(=O)O)cc2cc(S(=O)(=O)O)cc(O)c12`, the growth inhibition was -24.1% in test [1]; -15.2% in test [2]; -8.85% in test [3]; 10.7% in test [4]; -9.85% in test [5]; -7.7% in test [6].
Consider `O=C1N=C2C=CC=CN2CC1O` (stereo unspecified), for which the growth inhibition is -0.4% in test [1]; -11.2% in test [2]; -7.7% in test [3]; -13.2% in test [4]; 11.5% in test [5]; 15.3% in test [6].
As for `COC(=O)c1ccc(NCC2=CC(=O)c3ccccc3C2=O)cc1`, the growth inhibition in test [1] was 46.9%; in test [2], 38%; in test [3], 59%; in test [4], 48.4%; in test [5] it was 54%; in test [6], 88% (active).
